In the library only some 1.6% were active in any assay of this set; here they are far more common.
KCNQ2 inh – rat KCNQ2 potassium channel inhibitors, primary screen, cell-based, CHO-K1, FluxOR thallium flux, B-score; Potassium voltage-gated channel subfamily KQT member 2 (Rattus norvegicus), O88943; 20 min; hits give low values; B-score at 10 µM; hit rate 1.1% among 310,000;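 active = fluorescence ratio B-score at most minus 3 library SDs, with starting brightness B-score within 2 library SDs, cut at about -5.5 in these data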
KCNQ2 pot – potentiators of rat KCNQ2 potassium channel. CHO-K1 KCNQ2, FluxOR thallium flux fluorescence; hits give high values. B-score at 10 µM. hit rate 0.54% among 310,000. Potassium voltage-gated channel subfamily KQT member 2 (Rattus norvegicus), O88943;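 active = fluorescence ratio B-score at least 3 SD of library B-scores, with initial fluorescence B-score within 3 of them, cut at about 5.3 in these data; same plate scores as AID 2156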;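 note: B-score of peak minus minimum over baseline fluorescence ratio after K+ and Tl+ stimulus; positive B-score means potentiation of KCNQ2 with more thallium influx and brighter signal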
Kir21 confirm – mouse Kir2.1 channel blockers, retest, confirmation, cell-based, FluxOR thallium flux, duplicate. shares compounds with KCNQ2 pot. Kir2.1-expressing cells, FluxOR thallium flux fluorescence; hits give low values. Tl flux remaining, % of negative control (hits give low values), % at 10 µM. hit rate 41% among 2,300;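 active = Primary-screen hit whose thallium flux fell at least 3 control SD below untreated wells in both duplicates, with normal baseline fluorescence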;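 note: 0% = blank wells without stimulus and 100% = stimulated no-compound controls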
Target sequence (P35561 whole entry, looked up): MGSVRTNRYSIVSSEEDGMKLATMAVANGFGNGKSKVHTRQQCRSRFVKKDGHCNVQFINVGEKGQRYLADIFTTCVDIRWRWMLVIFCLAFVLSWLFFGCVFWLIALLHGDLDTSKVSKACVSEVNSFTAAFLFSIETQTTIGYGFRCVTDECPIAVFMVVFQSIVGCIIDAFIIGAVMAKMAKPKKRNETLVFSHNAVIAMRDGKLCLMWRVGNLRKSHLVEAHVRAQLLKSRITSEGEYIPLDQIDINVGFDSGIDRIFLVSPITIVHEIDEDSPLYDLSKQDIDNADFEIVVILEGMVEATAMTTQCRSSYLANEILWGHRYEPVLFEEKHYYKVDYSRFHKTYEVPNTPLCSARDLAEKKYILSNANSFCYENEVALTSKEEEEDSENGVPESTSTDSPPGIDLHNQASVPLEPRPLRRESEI
HEK293 ctr – parental HEK293 activity in Kir2.1 inhibitor counter-screen. shares compounds with KCNQ2 pot. parental HEK293 cells, FluxOR thallium flux fluorescence; 0% = unstimulated blank wells. FluxOR signal as % of negative control (100 = no effect), % at 10 µM. hit rate 19% among 2,300;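 active = dye signal at least 3 control SD above or below untreated wells in both duplicates, raw fluorescence within 3, either direction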;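 note: percent is based on the flux ratio of peak minus minimum fluorescence over baseline F0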
CHO-K1 ctr – nonspecific thallium flux increase in parental CHO-K1, confirmation, counter-screen for KCNQ2 potentiator project, cell-based, FluxOR thallium flux, duplicate; activity increase over 3SD of controls, % at 10 µM; parental CHO-K1 cells, FluxOR thallium flux fluorescence; zero = vehicle mean+3SD, 100% = vehicle-minus-blank window; shares compounds with KCNQ2 pot; AID 2282, 2010; hit rate 43% among 1,200;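 active = signal rise of at least 3 SD above the untreated control mean, in both duplicate wells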;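 note: counter screen of KCNQ2 potentiator hits so any rise reflects channel-independent effects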
KCNQ1 sel pot – human KCNQ1 channel potentiation off-target, confirmation, selectivity assay for KCNQ2 potentiator project, cell-based, CHO, FluxOR thallium flux; AID 2283, 2010; CHO KCNQ1 stable, FluxOR thallium flux fluorescence; beyond 3SD, as % of vehicle-control signal; activation over 3SD threshold, % at 10 µM; hit rate 28% among 1,200; shares compounds with KCNQ2 pot;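 active = fluorescence ratio rise of at least 3 SD of vehicle wells above their mean, in both replicate wells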;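 note: 0% = vehicle mean plus 3 SD and 100% = vehicle minus unstimulated blank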
KCNQ2 pot confirm – rat KCNQ2 channel potentiators, confirmation, cell-based, CHO, FluxOR thallium flux, duplicate | shares compounds with KCNQ2 pot | CHO-KCNQ2 cells, FluxOR thallium flux fluorescence | potentiation, less the hit threshold, % at 10 µM | hit rate 68% among 1,200;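 active = fluorescence ratio rising 3 SD or more over the vehicle control mean in both replicates, plus primary screen hit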;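 note: peak minus minimum thallium fluorescence divided by baseline after K/Tl stimulus; 0% = vehicle mean plus 3 SD and 100% = vehicle minus unstimulated blank difference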
Kir2-1 sel – mouse Kir2.1 channel activation off-target, confirmation, selectivity assay for KCNQ2 potentiator project, cell-based, HEK293, FluxOR thallium flux; shares compounds with KCNQ2 pot; hit rate 2% among 1,200; activity over 3SD threshold, % at 10 µM; AID 2345, 2010; HEK293 Kir2.1, FluxOR thallium flux fluorescence;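 active = fluorescence ratio rise of at least 3 SD above the vehicle-control mean, seen in both replicates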;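 note: 0% = vehicle mean plus 3 SD and 100% = vehicle minus no-stimulus blank window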
KCNQ2 W236L MoA – potentiators of retigabine-insensitive KCNQ2 W236L, mechanism study for KCNQ2 potentiator project, cell-based, rat KCNQ2 W236L, CHO, automated patch clamp. hit rate 10% among 940. shares compounds with KCNQ2 pot. AID 2558, 2010. automated patch clamp current. current increase over 3SD of negative controls (%), hits give high values, % at 25 µM;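 active = current increase at least 3 SD of the untreated controls above them in both duplicate recordings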
* hit, by the source's call; i = inactive; · = no result given.

SMILES	KCNQ2 inh	KCNQ2 pot	Kir21 confirm	HEK293 ctr	others
CC(NC(=O)c1ccccc1)c1nnc(SCC(=O)NC2CCCC2)n1C (configuration not stated)	i	1.1	·	·
Nn1c(SC/C=C/c2ccccc2)nnc1-c1ccncc1	i	·	·	·
CN(c1ccc(OCC(=O)OCC(=O)NCc2ccco2)cc1)S(=O)(=O)c1ccc2ccccc2c1	i	0.59	·	·
CCC(=O)N1CCc2cc(S(=O)(=O)CCC(=O)Nc3cccc(C)n3)ccc21	i	1.2	·	·
NC(=O)N/N=C/C=C/c1ccc(F)cc1	i	0.52	·	·
O=C(/C=C/c1ccc([N+](=O)[O-])cc1)/C=C/c1ccco1	-6.1*	-6.1	i	i
COc1ccc(F)cc1S(=O)(=O)N1CC(C)CC(C)C1 (configuration not stated)	i	·	44%*	i
CC(C)OC(=O)c1cc2c(ccn2C)n1CC(=O)N1CCC(Cc2ccccc2)CC1	i	9.9*	i	i	CHO-K1 ctr=40*;KCNQ1 sel pot=70*;KCNQ2 pot confirm=7.1*;Kir2-1 sel=-20;KCNQ2 W236L MoA=i
Cc1ccccc1-n1c(-c2ccc(=O)[nH]n2)n[nH]c1=S	i	1.9	·	·
Oc1c(Cl)cc(Cl)cc1Sc1cc(Cl)cc(Cl)c1O	i	45*	i	375%*	CHO-K1 ctr=47*;KCNQ1 sel pot=-3;KCNQ2 pot confirm=223*;Kir2-1 sel=-30;KCNQ2 W236L MoA=i
CC1CCCC(NC(=O)CCNC(=O)c2ccc(Br)cc2)C1C (configuration not stated)	i	·	·	·
CC(C)c1ccc(CN2C(=O)NC3(CCCCCC3)C2=O)cc1	i	3.4	·	·
Cc1ccc(OCC(=O)N2N=C(C(F)(F)F)CC2(O)C(C)(C)C)cc1C (configuration not stated)	i	·	·	·
Fc1ccc(C2CCNCC2COc2ccc3c(c2)OCO3)cc1 (configuration not stated)	-6.2*	-6.2	48%*	i
O=C(COc1ccccc1Br)NCc1ccco1	i	0.03	·	·
C=CCn1c(SCc2c(C)noc2C)nc2sc3c(c2c1=O)CCCC3	i	·	·	·
O=C(CSc1nnnn1-c1ccc(O)cc1)c1cc2ccccc2o1	i	0.19	·	·
COc1ccc(N(CC(=O)NCc2ccco2)C(=O)CCC(=O)Nc2ccccn2)cc1	i	0.05	·	·
COc1ccc(O)c(C(=O)c2cc(C(=O)NCCc3ccccc3)c(=O)n(CCc3ccccc3)c2)c1	i	·	·	·
CN(C)CCNc1ncnc2c1sc1nc(N3CCCC3)c3c(c12)CC(C)(C)OC3	i	4.8	·	·
CCOC(=O)c1c(C)c(C(=O)NCCc2ccccc2)c(C)n1C	i	·	·	·
O=C(CNC(=O)c1cccc(Br)c1)N/N=C/c1cc(Br)cc(Br)c1O	i	·	·	·
COc1ccc(C(=O)NC(=S)N(Cc2ccccc2)Cc2ccccc2)cc1	i	19*	i	199%*	CHO-K1 ctr=136*;KCNQ1 sel pot=-6;KCNQ2 pot confirm=-1;Kir2-1 sel=-28;KCNQ2 W236L MoA=i
CN(Cc1ccsc1)C(=O)CCc1nnc(CCCc2ccccc2)o1	i	·	·	·
COc1ccccc1/C=C1\SC(=O)N(CC(=O)N(C)C2CCS(=O)(=O)C2)C1=O (configuration not stated)	i	0.76	·	·
SMILES	KCNQ2 inh	KCNQ2 pot	Kir21 confirm	HEK293 ctr	others
COc1ccc(-c2nn(-c3ccccc3)cc2/C=C/C(=O)N2CCN(c3ccccn3)CC2)cc1	i	·	·	·
Cc1cccc(NC(=O)CSCC(=O)N(CCC(C)C)c2c(N)n(Cc3ccccc3)c(=O)[nH]c2=O)c1	i	0.24	·	·
CC(C)OCCCNC(=O)Cn1ccc2cc(S(=O)(=O)N3CCCCC3)ccc21	i	·	·	·
CC1c2ccsc2CCN1S(=O)(=O)c1ccccc1 (configuration not stated)	i	0.51	52%*	i
COc1ccc(CN2CCC(=O)N([C@H](CO)CC(C)C)CC2)cc1OC	i	0.63	·	·
CC(C)NC(=O)c1nc2c(nnn2Cc2cccc(Cl)c2)c(=O)[nH]1	i	·	·	·
COc1ccccc1N1CCN(C(=O)NCc2cccc(C(F)(F)F)c2)CC1	i	7*	i	i	CHO-K1 ctr=-2;KCNQ1 sel pot=-10;KCNQ2 pot confirm=-5;Kir2-1 sel=-16;KCNQ2 W236L MoA=i
Cc1occc1C(=O)NNC(=O)COc1ccc(Br)cc1Br	i	·	·	·
O=C(O)c1ccc(-n2nc(C(F)(F)F)cc2-c2cccs2)cc1	i	0.13	·	·
Cn1cnnc1SCCNS(=O)(=O)c1cccc([N+](=O)[O-])c1	i	0.01	·	·
COc1cccc(OCc2ccc(C(=O)NCC3CCCO3)cc2)c1 (configuration not stated)	i	·	·	·
O=C(Cc1cccc(F)c1)Nc1ccc2c(c1)CCC2	i	5.5*	i	i	CHO-K1 ctr=3.6*;KCNQ1 sel pot=-13;KCNQ2 pot confirm=21*;Kir2-1 sel=-25;KCNQ2 W236L MoA=i
O=[N+]([O-])c1cc(Br)c(Nc2ccccc2)c([N+](=O)[O-])c1	i	·	·	·
COc1ccccc1NC(=O)CC12CC3CC(CC(Br)(C3)C1)C2	i	6.7*	i	i	CHO-K1 ctr=-3;KCNQ1 sel pot=41*;KCNQ2 pot confirm=23*;Kir2-1 sel=-17;KCNQ2 W236L MoA=i
COc1cc(NC(=O)c2cc(C)nc3ccccc23)cc(OC)c1OC	i	·	·	·
Cc1ccccc1CN1CCN(S(=O)(=O)c2cccs2)CC1	i	0.76	·	·
Cc1nccc(-c2cccc(NC(=O)c3ccccc3Cl)c2)n1	i	·	·	·
CC(NS(=O)(=O)c1ccc(Br)cc1)c1ccccc1 (configuration not stated)	i	·	47%*	i
Clc1ccc(-c2cc(C3CCNCC3)[nH]n2)cc1	i	·	38%*	i
